Counter-ions that a name gives are not always drawn. Unmarked numbers belong to inactive results.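 The calls were made as follows: active = log2 fold change beyond 2 SD from the library mean after excluding viability outliers; inactive = within 2 SD.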
molecular target: PARP1 L713F-nLuc biosensor (HCT116) (UniProt P09874); experiment: PARP1 L713F-nLuc/akaLuc ratio relative to DMSO control (biosensor stabilization) (fold change); higher = more PARP1 biosensor stabilization (target engagement / stabilizer), active = hit call of the paper; details: stock concentration (mM; final µM = stock mM x 1): 10; 24 h
Sequence (P09874 whole entry L713F, looked up): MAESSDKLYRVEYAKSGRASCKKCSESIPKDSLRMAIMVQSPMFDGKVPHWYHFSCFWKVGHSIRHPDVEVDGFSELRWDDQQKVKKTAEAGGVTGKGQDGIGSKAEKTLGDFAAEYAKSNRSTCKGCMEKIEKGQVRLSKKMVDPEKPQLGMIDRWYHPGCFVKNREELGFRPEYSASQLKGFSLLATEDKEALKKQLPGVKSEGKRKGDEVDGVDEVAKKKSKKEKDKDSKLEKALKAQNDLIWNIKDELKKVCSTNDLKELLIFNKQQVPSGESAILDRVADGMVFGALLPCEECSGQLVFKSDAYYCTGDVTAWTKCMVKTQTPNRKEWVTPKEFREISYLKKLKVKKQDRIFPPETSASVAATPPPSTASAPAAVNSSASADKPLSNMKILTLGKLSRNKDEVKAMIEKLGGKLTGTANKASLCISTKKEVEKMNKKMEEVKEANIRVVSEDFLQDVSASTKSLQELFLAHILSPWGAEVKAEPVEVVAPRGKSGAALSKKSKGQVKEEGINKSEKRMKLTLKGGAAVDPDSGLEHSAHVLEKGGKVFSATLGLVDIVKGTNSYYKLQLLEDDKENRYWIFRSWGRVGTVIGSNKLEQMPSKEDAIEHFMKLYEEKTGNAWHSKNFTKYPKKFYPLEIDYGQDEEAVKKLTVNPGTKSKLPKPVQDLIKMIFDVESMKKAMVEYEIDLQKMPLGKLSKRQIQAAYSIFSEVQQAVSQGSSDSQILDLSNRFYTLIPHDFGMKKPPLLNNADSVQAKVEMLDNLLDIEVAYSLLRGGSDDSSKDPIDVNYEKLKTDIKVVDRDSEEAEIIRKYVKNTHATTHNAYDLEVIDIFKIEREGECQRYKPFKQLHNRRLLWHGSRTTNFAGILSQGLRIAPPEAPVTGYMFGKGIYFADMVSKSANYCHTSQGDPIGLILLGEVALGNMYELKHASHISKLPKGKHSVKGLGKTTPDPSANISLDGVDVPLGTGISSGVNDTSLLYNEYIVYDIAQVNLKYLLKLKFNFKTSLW

Row | Structure (SMILES) | PARP1 L713F-nLuc/akaLuc ratio
1 | NC(=O)/C(=C/n1cnc(-c2cc(C(F)(F)F)cc(C(F)(F)F)c2)n1)c1cncnc1 [Eltanexor (KPT-8602)] | 0.767
2 | Cc1ccc(Oc2nc3cc(-c4ccc(-c5ccccc5)cc4)c(Cl)cc3[nH]2)cc1C(=O)O | 0.635
3 | CC(C)(C)C[C@@H]1N[C@@H](C(=O)N[C@H]2CC[C@H](O)CC2)[C@H](c2cccc(Cl)c2F)[C@]12C(=O)Nc1cc(Cl)ccc12 | 0.287 (active)
4 | CS(=O)(=O)c1ccc(-c2cnc(N)c(C(=O)Nc3ccccc3)n2)cc1 | 1.46
5 | Cn1cc(CCn2cnc(-c3cnn(C)c3)c2-c2ccc(C#N)cc2)cn1 | 0.997
6 | O=C(O)CC[C@H]1CC[C@@](c2cc(F)ccc2F)(S(=O)(=O)c2ccc(Cl)cc2)CC1 | 0.688
7 | CCN(CC)c1ccc(C=NNC(=O)c2ccncc2)c(O)c1 | 0.543
8 | C=CC(=O)N1C[C@H](Nc2ncnc3[nH]ccc23)CC[C@@H]1C [Ritlecitinib] | 1.01
9 | COc1cc(OC)cc(N(CCNC(C)C)c2ccc3ncc(-c4cnn(C)c4)nc3c2)c1 | 1.09
10 | Nc1nc2[nH]cnc2c(=S)[nH]1 [Thioguanine] | 1.03
11 | C[C@]12CCCN1CC1=NNC(=O)c3cc(F)cc4[nH]c2c1c34 [Pamiparib] | 5.97 (active)
12 | COc1ccccc1S(=O)(=O)Nc1ccc2c3c(cc(-n4cnc(C)c4)nc13)C(=O)N2C | 1.04
13 | O=c1c(O)c(-c2ccc(O)c(O)c2)oc2cc(O)ccc12 [Fisetin] | 0.701
14 | N#Cc1ccc(C(c2ccc(C#N)cc2)n2cncn2)cc1 [Letrozole] | 1.4
15 | CNCc1ccc(-c2[nH]c3cc(F)cc4c3c2CCNC4=O)cc1 [Rucaparib] | 5.36 (active)
16 | O=C(Nc1cnn2ccc(N3CCC[C@@H]3c3cc(F)ccc3F)nc12)N1CC[C@H](O)C1 [Larotrectinib (LOXO-101) sulfate] | 0.817
17 | COc1cc2c(Oc3ccc4[nH]c(C)cc4c3F)ncnc2cc1OCCCN1CCCC1 [Cediranib (AZD2171)] | 1.46
18 | NC(=O)c1cc(F)cc2c1C(=O)N(C1CCN(C3CCC(F)(F)CC3)CC1)C2 | 6 (active)
19 | O=C(O)c1c[nH]c2cc(Cl)c(-c3ccc(C4(O)CCC4)cc3)cc12 | 0.446
20 | Cc1cc(Nc2cc(N3CCN(C)CC3)nc(/C=C/c3ccccc3)n2)n[nH]1 | 1.27
21 | Cc1ccc(-c2cc(C(F)(F)F)nn2-c2ccc(S(N)(=O)=O)cc2)cc1 [Celecoxib] | 1.02
22 | CC(C)N(CCC(=O)c1ccc2ccccc2c1)Cc1ccccc1 | 0.841
23 | COc1cccc(-n2c(=O)[nH]c3cc(Cl)n(-c4ccc(-c5cccc(OC)c5O)cc4)c3c2=O)c1 | 0.814
24 | CO[C@@]12[C@H](COC(N)=O)C3=C(C(=O)C(C)=C(N)C3=O)N1C[C@@H]1N[C@@H]12 [Mitomycin C] | 1.07
25 | CCCS(=O)(=O)Nc1ccc(F)c(C(=O)c2c[nH]c3ncc(-c4ccc(Cl)cc4)cc23)c1F [Vemurafenib (PLX4032, RG7204)] | 0.608
26 | Cc1cccc(-c2nn3c(c2-c2ccnc4ccc(C(N)=O)cc24)CCC3)n1 | 0.664
27 | CC(C)(O)c1ccc(-c2nc3c(F)cc(F)cc3c(=O)[nH]2)cc1 [Tankyrase-IN-2] | 2.95 (active)
28 | NC(=O)c1cccc2cn(-c3ccc([C@@H]4CCCNC4)cc3)nc12 [Niraparib] | 4.32 (active)

From the supplement of paper PMC11624193, “Coupling cellular drug-target engagement to downstream pharmacology with CeTEAM” (Nature Communications, 2024)
